Experimental findings from PubChem BioAssay (NCI) are described below.

Test systems include DU-145 prostate; K-562 leukemia; MALME-3M melanoma; MDA-MB-231 breast; RXF 393 renal; SF-268 CNS; SF-295 CNS; SF-539 CNS; UACC-257 melanoma; M14 melanoma.
What all share (experiment): NCI-60 one-dose screen, 48 h (100 = growth as untreated, 0 = no growth, -100 = all killed)
Common to all, as to settings: 10 µM unless noted

Each structure is given as a SMILES string. Compounds without any hit were thinned out: in the full panel of roughly 83,000, 20% have a hit.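 How to read the values: 0–100, growth inhibition (40 = 60% inhibited); 0, no net growth; -100 to 0, cell death (-40 = 40% of starting cells died; -100 = all dead).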 Values without a mark were called inactive. Activity calls are given as the source filed them. Rule for the calls: active = growth percent below 10; inactive = the rest.

For the molecule `Fc1cnc(NC2CC2)nc1-c1cnc2ccc(N3CCOCC3)cn12`, the growth was 7.39% (active) in the experiment with DU-145 prostate; 10.9% in the experiment with K-562 leukemia; -33.7% (active) in the experiment with MALME-3M melanoma; 2.98% (active) in the experiment on MDA-MB-231 breast; -47.1% (active) in the experiment with RXF 393 renal; 0.958% (active) with SF-268 CNS. Also, the growth with SF-295 CNS was 3.46% (active); in the experiment on SF-539 CNS it was -35% (active); with UACC-257 melanoma, -7.35% (active); in the experiment on M14 melanoma, -26% (active).
Take `O=[N+]([O-])c1ccc(N2c3ccncc3Sc3ccncc32)cc1`: the growth with DU-145 prostate was 117%; in the experiment on K-562 leukemia it was 83%; in the experiment with MALME-3M melanoma it was 122%; in the experiment with MDA-MB-231 breast, 77.1%; in the experiment on RXF 393 renal it was 83.6%; in the experiment with SF-268 CNS it was 129%. For the same molecule, the growth in the experiment on SF-295 CNS was 103%; with SF-539 CNS it was 99.3%; in the experiment on UACC-257 melanoma, 113%; with M14 melanoma it was 106%.
As for `CC1SC(c2ccc(OCc3ccccc3)cc2)N(NC(=O)C(O)(c2ccccc2)c2ccccc2)C1=O` (stereo not given), the growth was 89.6% in the experiment on DU-145 prostate; 40.9% with K-562 leukemia; 72.3% with MALME-3M melanoma; 76.5% in the experiment with MDA-MB-231 breast; 51.4% in the experiment with RXF 393 renal; 71.4% in the experiment on SF-268 CNS. Besides, the growth with SF-295 CNS was -20.7% (active); in the experiment on SF-539 CNS, 74.4%; in the experiment on UACC-257 melanoma, 78.3%; in the experiment with M14 melanoma, 57.2%.
As to `CC/C=C\CCC/C=C1/C(=O)C=C[C@@H]1C/C=C\CCCC(=O)O`, the growth in the experiment with DU-145 prostate is 83.9%; in the experiment on K-562 leukemia, 7.87% (active); in the experiment on MALME-3M melanoma it was 92%; in the experiment on MDA-MB-231 breast it was 44.1%; with RXF 393 renal, 108%; in the experiment with SF-268 CNS it was 89%. Further, the growth in the experiment on SF-295 CNS is 82.9%; with SF-539 CNS, 103%; in the experiment with UACC-257 melanoma it was 72.3%; with M14 melanoma, 54.6%.
Consider `COc1ccc(Cl)cc1NC(=O)C(Br)C(Br)C(=O)O` (stereo not given), for which the growth in the experiment with DU-145 prostate was 97.2%; in the experiment with K-562 leukemia it was -27% (active); in the experiment with MALME-3M melanoma, 46.2%; with MDA-MB-231 breast it was 46.2%; with RXF 393 renal it was 44.4%; with SF-268 CNS it was 19.7%. Further, the growth in the experiment on SF-295 CNS is 99.8%; in the experiment with SF-539 CNS it was 77.7%; in the experiment with UACC-257 melanoma, 60.8%; with M14 melanoma, 75.9%.
As for `CNC(=O)CCN1CCN(CC/C=C2\c3ccccc3Sc3ccc(Cl)cc32)CC1`, the growth is 90.5% in the experiment on DU-145 prostate; 32.4% in the experiment with K-562 leukemia; 98% in the experiment with MALME-3M melanoma; 102% with MDA-MB-231 breast; 21.6% in the experiment on RXF 393 renal; 77.5% in the experiment on SF-268 CNS. For the same molecule, the growth is 98.5% in the experiment on SF-295 CNS, 97.3% in the experiment with SF-539 CNS, -30.9% (active) with UACC-257 melanoma and 81.3% in the experiment on M14 melanoma.
Take `C[C@@]1(CCC#N)[C@H]2CC[C@@H]3[C@H]4[C@H](C(=O)/C=C/c5cccnc5)CC[C@]4(C#N)CC[C@@]3(C)[C@]2(C)CC[C@H]1C(=O)/C=C/c1cccnc1`: the growth in the experiment with DU-145 prostate was 81.5%; in the experiment with K-562 leukemia it was 23.2%; in the experiment with MALME-3M melanoma it was 109%; in the experiment on MDA-MB-231 breast it was 93.4%; in the experiment on RXF 393 renal, 69.7%; in the experiment on SF-268 CNS, 61.7%. In addition, the growth was 100% in the experiment with SF-295 CNS, 83.7% with SF-539 CNS, 67.5% in the experiment on UACC-257 melanoma and 74.7% with M14 melanoma.
As to `O=C(NC(Cc1nnc2n(Cc3ccccc3)c(=O)c3c4c(sc3n12)CCCC4)c1ccc(Cl)cc1)c1ccccc1` (stereo not given), the growth is 96.7% in the experiment on DU-145 prostate; 91.9% with K-562 leukemia; 75.4% with MALME-3M melanoma; 83.2% in the experiment on MDA-MB-231 breast; 34.3% in the experiment on RXF 393 renal; 102% in the experiment on SF-268 CNS. Further, the growth was 71.7% in the experiment on SF-295 CNS, 80.2% in the experiment on SF-539 CNS, 105% with UACC-257 melanoma and 68% in the experiment with M14 melanoma.
Regarding `CCCc1cc2c(=O)c(C(=O)OC)c[nH]c2cc1N(CC)CC`, the growth in the experiment with DU-145 prostate is 112%; in the experiment on K-562 leukemia it was 96.2%; with MALME-3M melanoma it was 95.4%; in the experiment with MDA-MB-231 breast, 108%; in the experiment on RXF 393 renal it was 29.3%; in the experiment on SF-268 CNS it was 102%. The growth in the experiment with SF-295 CNS was 85.2%; with SF-539 CNS, 97.6%; in the experiment on UACC-257 melanoma, 136%; with M14 melanoma, 110%.
Regarding `N#Cc1c(N)nn(C(=O)c2ccc(NC(=O)c3ccccn3)cc2)c1-c1ccc(Cl)cc1`, the growth with DU-145 prostate was 3.96% (active); in the experiment on K-562 leukemia, 34.2%; in the experiment on MALME-3M melanoma it was -17.5% (active); in the experiment on MDA-MB-231 breast, 61.1%; in the experiment with RXF 393 renal, 54%; with SF-268 CNS it was -8.49% (active). Also, the growth in the experiment on SF-295 CNS is 54.9%; with SF-539 CNS, -27.8% (active); in the experiment on UACC-257 melanoma, 48%; in the experiment on M14 melanoma, 17.1%.
On to `O=C1N=c2cc3c(cc2=C/C1=C/c1sc(=S)n(CCc2ccc(O)cc2)c1O)OCCO3`, for which the growth in the experiment with DU-145 prostate was 80.6%; in the experiment with K-562 leukemia, 6.11% (active); in the experiment with MALME-3M melanoma it was 36.7%; in the experiment with MDA-MB-231 breast, 24.8%; with RXF 393 renal it was 92.9%; in the experiment on SF-268 CNS, 91.7%. In addition, the growth in the experiment on SF-295 CNS was 101%; with SF-539 CNS it was 95.8%; in the experiment on UACC-257 melanoma, 90.3%; in the experiment with M14 melanoma, 27.8%.
For the molecule `NC[C@H](O)c1ccc(O)c(O)c1`, the growth was 106% with DU-145 prostate; 106% with K-562 leukemia; 111% in the experiment on MALME-3M melanoma; 78.8% in the experiment on MDA-MB-231 breast; 117% in the experiment on RXF 393 renal; 112% with SF-268 CNS. The growth was 123% with SF-295 CNS, 92% in the experiment on SF-539 CNS, 109% in the experiment on UACC-257 melanoma and 95.9% in the experiment with M14 melanoma.
With `O=C(N/N=C/C=C/c1ccc([N+](=O)[O-])o1)c1cc2ccccc2cc1O`, the growth is -21.7% (active) with DU-145 prostate; 4.52% (active) in the experiment with K-562 leukemia; -68% (active) in the experiment with MALME-3M melanoma; -15.9% (active) with MDA-MB-231 breast; -63.2% (active) with RXF 393 renal; -20.3% (active) with SF-268 CNS. The growth was 14.4% in the experiment on SF-295 CNS, -83.6% (active) in the experiment on SF-539 CNS, -56.3% (active) in the experiment with UACC-257 melanoma and -100% (active) in the experiment on M14 melanoma.
